This note sets out measurements from PubChem BioAssay (NCI).

This is part of a sample that, as a whole, favours compounds with a hit. Of some 83,000 tested, about 20% had one in any assay.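 Treatment: one concentration, 48 hours, 96-well format. Scoring: percent growth, with anything below 10 considered active.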 Activity calls are given as the source filed them.

This experiment deals with A549/ATCC NSCLC. Briefly: NCI-60 one-dose screen, 48 h (100 = growth as untreated, 0 = no growth, -100 = all killed). The note with it: 10 µM unless noted. The procedure: Growth inhibition of the A549/ATCC human Non-Small Cell Lung tumor cell line is measured as a screen for anti-cancer activity. Cells are grown in 96 well plates and exposed to the test compound for 48 hours. Compounds are tested at a single concentration, which is 10^-5 M for most compounds. The reported endpoint is percent growth (GI% or GIPRCNT), where numbers from 0 - 100% represent growth inhibition, and numbers from -100% - 0 represent cell death. For example, a value of 40 represents 60% growth inhibition. A value of 0 means no net growth occurred over the course of the experiment. A value of -40 indicates 40% of cells at the beginning of the experiment died by the end of the experiment. A value of -100 means all cells are dead at the end of the experiment.
NCI-60 Human Tumor Cell Lines Screen was performed using the standard one-dose NCI protocol, which is described in more detail at https://dtp.cancer.gov/discovery_development/nci-60/default.htm.
Compounds with GIPRCNT values below 10 were considered active. Activity score was based on GIPRCNT using the following formula: […]
Score is 0 for GIPRCNT values of 100 or above, 50 for GIPRCNT values of 0, and 100 for GIPRCNT values of -100.
For `C[n+]1c2ccccc2nc2ccc(NCCO)cc21`, the growth was 86.2% (inactive).

Regarding `Cn1cc([C@@H]2Nc3ccc4[nH]ncc4c3[C@H]3[C@H]4CCC(C4)[C@H]32)c(C(F)(F)F)n1`, the growth is 41.1% (inactive).

As to `COc1ccc(/C=C2/SC(=O)N(CC(=O)N3CCN(c4cc5c(cc4F)c(=O)c(C(=O)O)cn5C4CC4)CC3)C2=O)cc1`, the growth is 92.2% (inactive).

Take `O=C(CN1C=NC2C(N3CCOCC3)=NC=NC21)c1ccc(Br)cc1` (stereo not given): the growth was 103% (inactive).

With `COc1ccccc1N1CCN(C(CNS(=O)(=O)c2ccc(Cl)cc2)c2cccnc2)CC1` (stereo not given), the growth was 90.8% (inactive).

In the case of `O=C1/C(=C/c2ccc(O)cc2)COc2ccc(O)cc21`, the growth was 107% (inactive).

Regarding `CCN(CCO)CCNc1ccc(C)c2sc3cc(Cl)ccc3c(=O)c12`, the growth was 24.6% (inactive).

In the case of `O=C(Nc1ccc(C23CC4CC(CC(c5ccccc5)(C4)C2)C3)cc1)c1cccs1`, the growth was 72.9% (inactive).

Regarding `CCOC(=O)C1=C(C)N=c2s/c(=C\c3ccccc3O)c(=O)n2C1c1ccc(OC)c2ccccc12` (stereo not given), the growth was -21.1% (active).

`Cc1nn(-c2nc3ccccc3[nH]2)c2c1C(c1ccc(OCC(N)=O)cc1)CC(=O)N2` (stereo not given): the growth is 109% (inactive).

Regarding `CCOC(=O)c1cc2c(n1Cc1cc(OC)c(OC)c(OC)c1)-c1oncc1CCC2`, the growth is 26.7% (inactive).

Regarding `CCn1c(-c2nonc2Nc2ccc(OC)cc2)nc2ccccc21`, the growth is 93.5% (inactive).

In the case of `COC(=O)/C(CCC=C(C)C)=C1\[C@@H](OC(C)=O)C[C@@]2(C)[C@H]1C[C@@H](O)[C@H]1[C@@]3(C)CC[C@H](NCCO)[C@@H](C)[C@@H]3CC[C@@]12C`, the growth was 109% (inactive).

In the case of `Cn1c(C(=O)c2cccc3ccccc23)nc2ccccc21`, the growth is 3.42% (active).

Regarding `O=C(c1nc2ccccc2[nH]1)C1[C@@H](c2cccc(O)c2)C2CC3CCCCC3N2[C@@]12C(=O)Nc1cc(Cl)ccc12` (stereo not given in full), the growth is 27.2% (inactive).

Turning to `COc1ccc(-c2cn[nH]c2-c2cc(OC)c(OC)c(OC)c2)cc1OCc1ccccc1`, the growth is 37.7% (inactive).

On to `Cc1cccc2c(=O)c3c(sc12)c(NCCCNCCO)nc1ccccc13`, for which the growth was 39.4% (inactive).

Consider `COc1ccc(N)c(-c2cc3c(c4c2[nH]c2ccc(OC)cc24)CCCC3)c1`, for which the growth is 64.1% (inactive).

Consider `COc1cc(C2CC(c3ccc(Nc4nc(NCCO)nc(N5CCOCC5)n4)cc3)=NN2c2cc(Cl)cc(Cl)c2)cc(OC)c1OC` (stereo not given), for which the growth was 36.6% (inactive).

For the compound `COc1ccc(C2Nc3nc(OC)n(C)c(=O)c3N=C3c4ccccc4C(=O)C32)cc1` (stereo not given), the growth is 106% (inactive).

With `C#CCn1cc(C=C2C(=O)N(C)C(=O)N(C)C2=O)c2cc(Cl)ccc21`, the growth was 120% (inactive).

For `CCCc1c(C)c2sc(=O)[nH]c2[nH]c1=O`, the growth was 103% (inactive).

For the compound `CC(C)Cn1c2c(c(=S)[nH]c1=O)CCC2`, the growth was 103% (inactive).

As to `CCCCc1ccc(NS(=O)(=O)c2cc3c4c(c2)CCN4C(=O)CC3)cc1`, the growth was 10.6% (inactive).

Take `Cc1cc(Nc2ccc(OCc3ccccc3)cc2)nc2cc(O)ccc12`: the growth was 66.6% (inactive).

As for `COc1ccc(C2C3=C(COC3=O)N(CCO)c3cc4c(cc32)OCCO4)cc1` (stereo not given), the growth was 76.6% (inactive).

As for `Cc1ccccc1CNC(=O)C1CN(c2ccc(Cl)cc2)N(c2ccc(Cl)cc2)C1=O` (stereo not given), the growth was 64.4% (inactive).

On to `O=C(/C=C/c1cccc(Cl)c1)OCc1ccc2cc1OCC#C/C=C\C#CCO2`, for which the growth is 90.5% (inactive).

With `O=C(Nc1ccc(Cl)cc1F)c1cc(I)ccc1O`, the growth is 17.6% (inactive).

On to `CC/C(=C(\CC)c1ccc(OCC[N+](C)(C)C)cc1)c1ccc(OC)cc1`, for which the growth is 53% (inactive).

For the compound `COc1ccccc1C(=O)/C=C/c1ccccc1`, the growth is 76.1% (inactive).

On to `O=C(Nc1ccc(N2CCNCC2)cn1)c1[nH]ncc1Nc1ncnc2sc3c(c12)CCC3`, for which the growth was -51.7% (active).

On to `CCOc1ccc(Nc2ccnc3cc(Cl)ccc23)cc1`, for which the growth was 1.55% (active).

`O=C(Nc1ccc(F)cc1F)c1cc(I)ccc1O`: the growth was 6.86% (active).

In the case of `CCOC(=O)c1c2c(n3cccc(Cl)c13)C(=O)c1ncccc1C2=O`, the growth is 38.4% (inactive).

As for `Nc1ccc(-c2ccc(-c3ccccc3N)c3[nH]c4ccccc4c23)cc1`, the growth is 30.4% (inactive).

`CCOc1cccc(/C=N/NC(=O)C(=O)Nc2cccc(C(F)(F)F)c2)c1O`: the growth is 21.3% (inactive).

`CCCCCCC(O)(c1ccc(F)cc1)C(CN1CCOCC1)c1ccccc1` (stereo not given): the growth was 23.9% (inactive).

With `N#Cc1c(N)nc2c(c1N)C(c1ccc(F)cc1)c1ccc(N)cc1O2` (stereo not given), the growth is 101% (inactive).

With `NCCNc1nc2ccc(F)cc2c2c(=O)c3cc(F)ccc3sc12`, the growth is 43.7% (inactive).
